From the supplement of paper PMC13380429

Columns and labels:
[1] = system: Vero E6 infected with SARS-CoV-2; experiment: morphology score (similarity to uninfected cells); higher = more like uninfected cells; conditions: 24 h
[2] = system: Vero E6 infected with SARS-CoV-2; experiment: SARS-CoV-2 infection rate relative to infected DMSO; higher = more infection, active = 60 or less; conditions: 24 h

Row | Structure (SMILES) | morphology score [1] | SARS-CoV-2 infection rate [2]
1 | C[C@@H]1O[C@@H](OC[C@H]2O[C@@H](Oc3c(-c4ccc(O)c(O)c4)oc4cc(O)cc(O)c4c3=O)[C@H](O)[C@@H](O)[C@@H]2O)[C@H](O)[C@H](O)[C@H]1O [rutin] (10 µM) | -0.197 | 112% (inactive)
2 | COc1cc2c(cc1O)CC[C@@H]1[C@@H]2CC[C@]2(C)[C@@H](O)CC[C@@H]12 [2-methoxyestradiol] (0.833333 µM) | 0.00558 | 102% (inactive)
3 | NC(N)=Nc1nc(CSCC/C(N)=N/S(N)(=O)=O)cs1 [Famotidine] (10 µM) | -0.0119 | 106% (inactive)
4 | CC(C)(C)C(=O)OCOC(=O)[C@@H]1N2C(=O)C[C@H]2S(=O)(=O)C1(C)C [sulbactam-pivoxil] (10 µM) | 0.184 | 89% (inactive)
5 | COc1cc(NS(=O)(=O)c2ccc(N)cc2)ncn1 [sulfamonomethoxine] (10 µM) | 0.102 | 89.5% (inactive)
6 | Cn1ncc(Cl)c1-c1cc(C(=O)N[C@H](CN)Cc2ccc(F)c(F)c2)oc1Cl [uprosertib] (10 µM) | 0.441 | 96.5% (inactive)
7 | N[C@H](C(=O)O)c1ccc(O)cc1 [oxfenicine] (10 µM) | 0.246 | 103% (inactive)
8 | O=[N+]([O-])c1cc2nc(O)c(O)nc2cc1[N+](=O)[O-] (10 µM) | 0.165 | 100% (inactive)
9 | COC1=C2C[C@@H](C)C[C@H](OC)[C@H](O)[C@@H](C)/C=C(\C)[C@H](OC(N)=O)[C@@H](OC)/C=C\C=C(/C)C(=O)NC(=CC1=O)C2=O [geldanamycin] (0.833333 µM) | -0.177 | 98.5% (inactive)
10 | CN(C/C=C/C#CC(C)(C)C)Cc1cccc2ccccc12 [terbinafine] (10 µM) | 0.413 | 81% (inactive)
11 | CC1Oc2cc(cnc2N)-c2c(nn(C)c2C#N)CN(C)C(=O)c2ccc(F)cc21 (centres undefined) (0.833333 µM) | 0.32 | 81.5% (inactive)
12 | Fc1ccc(CN2CCC(Nc3ccc(C(F)(F)F)nn3)CC2)cc1F (10 µM) | -0.198 | 110% (inactive)
13 | S=C(NC1CCCCC1)N1CCC(c2cnc[nH]2)CC1 [thioperamide] (10 µM) | 0.083 | 96.5% (inactive)
14 | NC(CO)(CO)CO [trometamol] (10 µM) | -0.0719 | 106% (inactive)
15 | CC(C(=O)O)c1cccc(Oc2ccccc2)c1 (centres undefined) [fenoprofen] (10 µM) | 0.0202 | 108% (inactive)
16 | O=C(O)C(=O)CBr [3-bromopyruvate] (10 µM) | -0.102 | 111% (inactive)
17 | CCCN(C/C=C/I)[C@H]1CCc2ccc(O)cc2C1 [7-hydroxy-PIPAT] (10 µM) | -0.0984 | 118% (inactive)
18 | CSCC1CN(/N=C/c2ccc([N+](=O)[O-])o2)C(=O)O1 (centres undefined) [inimur] (10 µM) | 0.187 | 92% (inactive)
19 | CN(C)N(C)C(=O)[C@@]1(Cc2ccccc2)CCCN(C(=O)[C@@H](Cc2c[nH]c3ccccc23)NC(=O)C(C)(C)N)C1 [anamorelin] (10 µM) | 0.0474 | 98.5% (inactive)
20 | Cc1cc(O)c2c(=O)c3c(O)cc(O)c4c5c(O)cc(O)c6c(=O)c7c(O)cc(C)c8c1c2c(c34)c(c78)c65 [hypericin] (10 µM) | -0.152 | 114% (inactive)
21 | CS(=O)(=O)c1cc(F)cc2c3c(n(Cc4ccc(Cl)cc4)c12)[C@@H](CC(=O)O)CC3 [laropiprant] (10 µM) | 0.0115 | 106% (inactive)
22 | CN1CCC(c2c[nH]c3ccc(O)cc23)CC1 (10 µM) | 0.214 | 101% (inactive)
23 | CC(=O)N[C@@H](Cc1c[nH]c2ccccc12)C(=O)OCc1cc(C(F)(F)F)cc(C(F)(F)F)c1 (10 µM) | 0.31 | 93% (inactive)
24 | COc1ccc(S(=O)(=O)Nc2nc(-c3cccc([N+](=O)[O-])c3)cs2)cc1OC (10 µM) | -0.00369 | 107% (inactive)
25 | C=CC(=O)Nc1cccc(Nc2nc(Nc3ccc(OCCOC)cc3)ncc2F)c1 (0.833333 µM) | -0.0246 | 116% (inactive)
26 | CN/C(=N\S(=O)(=O)c1ccc(Cl)cc1)N1C[C@H](c2ccccc2)C(c2ccc(Cl)cc2)=N1 (racemic) (10 µM) | -0.133 | 114% (inactive)
27 | CC/C(=C(/c1ccc(OCCN(C)C)cc1)c1cccc(O)c1)c1ccccc1 [droloxifene] (10 µM) | 0.73 | 24% (active)
